DT40 TDP1 CPT – qHTS for Inhibitors of human tyrosyl-DNA phosphodiesterase 1 (TDP1): qHTS in cells in presence of CPT; chicken DT40 Tdp1-/-;hTDP1 cells + 20 nM CPT, ATP luminescence, 48 h; Potency, µM (top dose mostly 46.2 µM), inactives show top-dose activity change, negative = growth inhibition, hits mostly inhibitors; 420,000 compounds, 12% hits; note: % is set by controls: 0 for no effect and ±100 for the full control effect; nearly all actives have a fitted effect of over 55% in size
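Chicken DT40 Tdp1-/- cells stably complemented with human TDP1 were seeded at 400 cells/well in medium containing 20 nM camptothecin, exposed to pin-transferred compounds, and grown at 37 °C for at least 48 hr. Viability was read as ATP luminescence.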
TDP1 block – qHTS Assay for Inhibitors of Tyrosyl-DNA Phosphodiesterase (TDP1); Tyrosyl-DNA phosphodiesterase 1 (Homo sapiens), Q9NUW8; recombinant TDP1, AlphaScreen DNA substrate cleavage; Potency, µM (top dose mostly 130 µM), for the others: at the highest dose activity change, negative = inhibition, hits mostly inhibitors; 350,000 compounds, 0.28% hits; AID 485290, 2010; note: % is set by controls: 0 for no effect and ±100 for the full control effect; nearly all actives have a fitted effect of over 40% in size
Target sequence (Q9NUW8 whole entry, looked up): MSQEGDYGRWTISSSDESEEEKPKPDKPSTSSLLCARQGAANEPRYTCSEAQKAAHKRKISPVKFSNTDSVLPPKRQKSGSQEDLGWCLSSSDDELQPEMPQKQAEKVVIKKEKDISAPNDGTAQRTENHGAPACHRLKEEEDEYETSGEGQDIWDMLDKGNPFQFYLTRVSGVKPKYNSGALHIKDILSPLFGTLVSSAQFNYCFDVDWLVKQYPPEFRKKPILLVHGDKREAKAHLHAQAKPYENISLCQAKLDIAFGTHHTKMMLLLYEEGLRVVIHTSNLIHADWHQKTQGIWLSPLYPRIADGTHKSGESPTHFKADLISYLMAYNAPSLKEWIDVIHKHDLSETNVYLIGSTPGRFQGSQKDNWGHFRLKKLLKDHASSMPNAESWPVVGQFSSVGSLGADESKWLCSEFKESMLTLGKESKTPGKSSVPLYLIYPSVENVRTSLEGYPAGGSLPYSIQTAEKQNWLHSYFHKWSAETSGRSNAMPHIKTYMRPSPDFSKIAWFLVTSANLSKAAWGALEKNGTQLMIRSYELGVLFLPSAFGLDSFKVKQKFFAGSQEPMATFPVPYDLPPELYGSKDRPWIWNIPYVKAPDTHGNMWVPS
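Recombinant human Tdp1 (E. coli-expressed, 1 nM final) preincubated with compounds 15 min at room temperature, then 5'-biotin/3'-phosphotyrosine-FITC DNA substrate (15 nM final) added for 5 min. AlphaScreen beads (10 ug/ml final) added 10 min; cleavage lowers signal.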
ClpP mod – qHTS Assay for Activators of ClpP | Potency, µM (top dose mostly 57.5 µM), without a hit: at the top dose activity change, negative = active | ATP-dependent Clp protease proteolytic subunit (Bacillus subtilis (strain 168)), P80244 | purified B. subtilis ClpP, FRET peptide cleavage, 20 min | 340,000 compounds, 1.9% hits; active = well fitted falling curve with a large enough effect; inconclusive = small, poorly fitted or top-dose-only effect; inactive = no such curve, though single readings can be large or run the other way; note: the source files actives as falling curves though it sought activators and does not explain the sign; nearly all actives have a fitted effect of over 65% in size
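ClpP 10 microg/mL final, pH 8 Tris/KCl buffer with BSA, glycerol, Tween-20; compound pinned in; FRET-FV substrate; RT 20 min; Ex320/Em430; ΔFRET vs ADEP 5.8 microM, DMSO, no enzyme.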
TDP1 cell noCPT – qHTS for Inhibitors of human tyrosyl-DNA phosphodiesterase 1 (TDP1): qHTS in cells in absence of CPT; DT40 Tdp1-/- hTDP1 cells, no CPT, ATP luminescence, 48 h; Potency, µM (highest dose often 46.2 µM), without a hit: at the highest dose activity change, negative = growth inhibition, actives largely listed as inhibitors; 420,000 compounds, 15% hits; AID 686978, 2013; note: % is set by controls: 0 for no effect and ±100 for the full control effect; nearly all actives have a fitted effect of over 55% in size
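Seeded 400 DT40-hTDP1 cells/well (vehicle DMSO, no 20 nM CPT); pinned compounds; ≥48 hr at 37 °C; CellTiter-Glo luminescence as viability measure.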
The depositor's hits bear a star; ? = inconclusive; / = no result given; [ ] = another dose, or the depositor's remark. Shown are actives, neighbours in structure and some others; about 17% of the full set was active somewhere. Unless noted, calls come from the whole dose curve; as a rule, active = well fitted curve in the direction sought with a large enough effect; inconclusive = small, poorly fitted or top-dose-only effect, or another doubt; inactive = no such curve, though single readings can be large; an effect the other way counts as inactive or inconclusive. Potency is the fitted concentration of half-maximal effect.

SMILES | DT40 TDP1 CPT | TDP1 block | ClpP mod | TDP1 cell noCPT
O=C1OCCN1C(=O)[C@H]1[C@H](c2ccccc2)C(c2ccccc2)=NN1c1ccccc1 | ? | -3.4%[56.1 µM] | -16.6% | -19.3%
Cc1cc(NC(=O)CCCSc2nc(-c3ccco3)cc(C(F)(F)F)n2)no1 | -0.2% | 0.0% | -5.6% | -27.4%
COc1cc(/C=N/Nc2nc3ccccc3[nH]2)ccc1O | 6.51µM* | 5.3% | -5.6% | 4.61µM*
CC(=O)Nc1ccc(CN2C(=O)C(Cc3ccccc3)ON=C2c2cccc(F)c2)cc1 (stereo not given) | ? | / | 1.1% | ?
Oc1ccc(N=Nc2n[nH]c(-c3ccc(Cl)cc3)n2)cc1 | ? | 13.3% | 1.5% | 16.4µM*
COc1cc(C=C2C(=O)OC(c3ccccc3)OC2=O)cc(Br)c1O (stereo not given) | ? | 7.4% | / | 23.1µM*
COc1ccc(NC(=O)Nc2cc3oc4ccccc4c3cc2OC)cc1 | ? | 2.0% | -21.6% | ?
Cc1ccc(NC(=O)Cn2c(=O)oc3ccccc32)cc1C | 2.3% | 2.8% | -0.7% | -1.9%
Clc1cccc(Cc2c(-c3ccccc3)nc3c4ccccc4ccn23)c1 | ? | / | ? | 13µM*
O=C(NCc1ccc(Cl)cc1)c1cc2ccccc2o1 | -21.8% | -1.3%[12.3 µM] | -18.0% | -5.6%
Cc1ccc(C)c(SCC(=O)NCC(c2ccco2)N2CCCCC2)c1 (stereo not given) | ? | / | 1.4% | 20.6µM*
O=C(NCCCN1CCCCCC1)c1ccc2c(c1)NC(=O)C(N1CCOCC1)S2 (stereo not given) | 3.5% | 2.0% | 0.7% | -6.8%
CSc1ccccc1OCc1cc(C(=O)N(C)Cc2ccncn2)no1 | -16.2% | 6.0% | 1.4% | -16.2%
Fc1ccc(-n2cc(CNCCc3cccnc3)c(-c3ccccc3Cl)n2)cc1 | 14.6µM* | -5.1% | 28.2µM* | 23.1µM*
COCc1c(C(=O)OC)nnn1-c1ccc(C(F)(F)F)cc1[N+](=O)[O-] | 18.4µM* | 6.3% | / | -9.8%
CCOc1ccccc1NC(=S)N1CCN(c2cccc(OC)c2)CC1 | 20.6µM* | 5.4% | -0.4% | ?
CCCCN(CCCC)Cc1cc2ccccc2c2c1COC2 | 13µM* | 2.0% | ? | ?
Brc1ccc2oc3c(N4CCOCC4)ncnc3c2c1 | ? | 4.1% | -4.7% | 11.6µM*
Cc1cc(C(=O)Nc2ccc(Cl)cc2)c2ccccc2n1 | 1.2% | / | / | -7.7%
COc1ccc(C(CNC(=O)c2oc3ccc(Br)cc3c2C)N2CCCCC2)cc1 (stereo not given) | 13µM* | 5.3% | -5.9% | 9.2µM*
O=C(Nc1ccccc1Cl)Nc1ccccc1Cl | -19.2% | -1.9% | / | ?
COc1ccc(-c2ccc(C(C)=O)cc2)cc1[C@H]1[C@H]2C=CC[C@@H](C)[C@@H]2C(=O)N1Cc1ccccc1 | 23.1µM* | 4.7% | ? | 16.4µM*
COc1ccc(-c2onc(C)c2C)cc1S(=O)(=O)Nc1cc(Cl)ccc1C | 3.66µM* | 2.6% | -1.6% | 3.66µM*
FC(F)(F)c1cnc(-c2cc3c(c(OCC4CCCO4)c2)OCCN(Cc2cccn2-c2nccs2)C3)c(Cl)c1 (stereo not given) | 14.7%[9.04 µM] | / | / | -6.9%
N#CCCN(Cc1ccccc1)C(=O)c1nccnc1C(=O)O | -5.5% | / | 1.4% | 16.9%
SMILES | DT40 TDP1 CPT | TDP1 block | ClpP mod | TDP1 cell noCPT
CCC1CCCCN1C(=O)CSc1nnc(-c2cccc(Cl)c2)o1 (stereo not given) | 25.9µM* | 3.3% | -0.2% | 23.1µM*
Cc1[nH]c2ccccc2c1C(=O)CN1CCN(C2CCCCC2)CC1 | / | 2.1% | / | /
O=C(C[n+]1cccc(Br)c1)c1cccc([N+](=O)[O-])c1 | -0.8% | / | -0.5% | -19.6%
COC(=O)c1cc(CNC(=O)c2ccccc2OC)cc(NC(=O)c2ccccc2F)c1 | 20.6µM* | / | / | 16.4µM*
CC(=O)N1CCN(C(=O)c2ccc(-c3ccccc3Cl)o2)CC1 | 0.5% | 0.6% | -0.3% | -17.8%
CN(Cc1ccccc1F)c1cc2c(c3c1ccn3C)C1CCC2C1 (stereo not given) | ? | / | -8.8% | 23.1µM*
CC1Cc2cc(S(=O)(=O)N(C)c3ccc(Br)cc3)ccc2N1C(=O)C1CC1 (stereo not given) | 23.1µM* | 2.6% | 0.8% | 23.1µM*
O=C(CCn1c(=O)c2cccn2c2cccnc21)NCc1ccc(Cl)cc1 | -14.9% | -2.6% | -21.4% | ?
CC[C@H](C)[C@H](NC(=O)CNC(=O)[C@H](CCCNC(=N)N)NC(=O)[C@H](CO)NC(=O)[C@H](C)NC(=O)[C@H](Cc1ccc(O)cc1)NC(=O)[C@H](Cc1c[nH]c2ccccc12)NC(=O)[C@H](C)NC(=O)[C@@H]1CCCN1C(=O)[C@H](CC(N)=O)NC(=O)[C@@H](NC(=O)[C@H](CC(=O)O)NC(=O)[C@@H]1CCCN1C(=O)[C@@H](NC(=O)[C@H](CCCNC(=N)N)NC(=O)[C@@H](NC(=O)[C@H](CCC(=O)O)NC(=O)[C@H](CCSC)NC(=O)[C@H](CO)NC(=O)[C@H](Cc1cnc[nH]1)NC(=O)[C@H](CCCNC(=N)N)NC(=O)[C@H](Cc1cnc[nH]1)NC(=O)[C@@H](NC(=O)[C@H](CCCNC(=N)N)NC(=O)[C@@H](N)CO)[C@@H](C)O)[C@@H](C)CC)[C@@H](C)O)[C@@H](C)CC)C(=O)N[C@@H](CCCNC(=N)N)C(=O)N1CCC[C@H]1C(=O)N[C@H](C(=O)NCC(=O)N[C@@H](CCCNC(=N)N)C(=O)N[C@@H](Cc1ccccc1)C(N)=O)C(C)C | / | 17.4% | / | /
O=C(COc1coc(CN2CCN(c3cccc(Cl)c3)CC2)cc1=O)NC1CCCC1 | ? | 0.3% | -1.5% | 14.6µM*
CCOc1ccc(C2C(=O)N(C3CCCCCC3)CC(=O)N2CCc2ccccc2)cc1OC (stereo not given) | ? | 7.8% | -0.7% | ?
COc1cc(OC)cc(C(=O)NCC(=O)OCC(=O)NC2CCCc3ccccc32)c1 (stereo not given) | -14.4% | 0.7% | 1.1% | -18.2%
COc1ccc2c(c1)nc(N)n2Cc1ccccc1 | ? | 7.9% | -1.4% | ?
O=C(O)/C=C/c1ccc([N+](=O)[O-])o1 | -1.5% | 31.6µM* | / | -28.4%
COc1cccc(N2CCN(C(=S)Nc3ccccc3OC)CC2)c1 | 19.3% | / | -1.9% | -7.5%
COc1cc(CNCc2ccc(OC)c(OC)c2OC)cc(OC)c1 | 18.4µM* | -8.4% | -0.6% | 20.6µM*
COc1ccccc1N1CCN(C(=O)COc2cccc3ccccc23)CC1 | 23.1µM* | 3.5% | 0.7% | ?
O=C(Nc1cccc(S(=O)(=O)N2CCCCCC2)c1)c1ccc2ccccc2n1 | ? | 1.9% | -2.4% | 18.4µM*
COc1ccc(NC(=O)c2cccnc2Nc2ccc(OC)cc2)cc1 | 16.4µM* | 8.5% | 0.4% | ?
Cc1nc(-c2ccc(S(=O)(=O)N(Cc3ccccc3)C(C)C)cc2)co1 | ? | 3.3% | -1.0% | 14.6µM*
COCCNC(=O)c1ccc2c(Cl)c3c(nc2c1)CCC3 | 5.0% | / | 2.1% | -25.4%
CCC1=NN(C(=O)c2ccc(Br)cc2)C(O)(c2ccccc2)C1 (stereo not given) | 5.8µM* | 2.6% | 1.1% | 6.51µM*

Source: PubChem BioAssay (National Center for Advancing Translational Sciences (NCATS))
